Compound activity from PubChem BioAssay.
Lassa entry inh: qHTS for Inhibitors of binding or entry into cells for Lassa Virus; Lassa virus pseudotype entry inhibition, cell reporter; Potency, µM (series often up to 37.9 µM), without a hit: at the highest dose activity change, negative = inhibition, hits mostly inhibitors; 300,000 compounds, 1.2% hits; AID 540256, 2011; calls by dose curve; tested in HEK293 cells; also: nearly all actives have a fitted effect of over 50% in size
VACV mCherry inh: qHTS for Stage-Specific Inhibitors of Vaccinia Orthopoxvirus: mCherry Reporter Primary qHTS | AID 720579, 2013 | 310,000 compounds, 0.63% hits | Vaccinia virus mCherry reporter infection, fluorescence | Potency, µM (doses to about 36.5 µM), inactives show at the top dose activity change, negative = inhibition, actives largely listed as inhibitors; calls by dose curve; tested in A549 cells; also: nearly all actives have a fitted effect of over 35% in size
Sm TGR inh: qHTS Assay for the Inhibitors of Schistosoma Mansoni Peroxiredoxins. purified TGR, DTNB reduction, TNB absorbance 405 nm. Potency, µM (titrated, usually from 114 µM), for the others: top-dose activity change, negative = inhibition, hits mostly inhibitors. 360,000 compounds, 3% hits; active = well fitted inhibition curve with a large enough effect; inconclusive = small, poorly fitted or top-dose-only effect; inactive = no such curve, though single readings can be large or run the other way; also: nearly all actives have a fitted effect of over 60% in size
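TGR 20 nM + NADPH 100 uM (dispensed conc.), cpd preinc 15 min RT; start with NADPH (500 uM addition) then DTNB (15 mM addition). Kinetic TNB absorbance, 405 nm filter. Four-parameter Hill fit across titration.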
MARV entry inh: qHTS for inhibitors of binding or entry into cells for Marburg Virus; Marburg virus pseudotyped entry inhibition, cell reporter; Potency, µM (highest dose often 37.8 µM), inactives show at the top dose activity change, negative = inhibition, hits mostly inhibitors; 300,000 compounds, 1.8% hits; AID 540276, 2011; calls by dose curve; tested in HEK293 cells
Vaccinia Venus: qHTS for Stage-Specific Inhibitors of Vaccinia Orthopoxvirus: Venus Reporter Primary qHTS; Potency, µM (doses to about 36.5 µM), for inactives: at the top dose activity change, negative = inhibition, hits mostly inhibitors; Vaccinia virus Venus reporter expression, fluorescence; 330,000 compounds, 0.46% hits; calls by dose curve; tested in A549 cells; also: nearly all actives have a fitted effect of over 30% in size
FMDV inh: High Throughput Screening for Foot and Mouth Disease Virus Antivirals. Potency, µM (titrated, usually from 57.9 µM), inactives show at the highest dose activity change, negative = inhibition, actives largely listed as inhibitors. 410,000 compounds, 1.2% hits. FMDV antiviral cell-based qHTS; calls by dose curve; tested in HEK293T cells; also: read-out not given here; nearly all actives have a fitted effect of over 45% in size
An asterisk follows results filed as active; [ ] = another dose, or the depositor's remark. Rows were chosen to be rich in hits. Some 5.4% of all compounds tested hit in one or more screens of this group. % is scaled to controls: 0 for no effect and ±100 for the full control effect; potency is read from the fitted curve at half-maximal effect.

For Cn1c(Cc2ccccc2)nnc1SCC(=O)N1CCCCC1 the results were Lassa entry inh -19%, VACV mCherry inh -5%, Sm TGR inh -3%, MARV entry inh 14%, Vaccinia Venus 0% and FMDV inh 15%.
For CC1=C(c2ccc(C)c(C)c2)S(=O)(=O)N=C1N1CCC(C(=O)N2CCC(C)CC2)CC1 the results were Lassa entry inh -1%[46.1 µM], VACV mCherry inh -9%, Sm TGR inh 2%, Vaccinia Venus -16% and FMDV inh -16%.
Screening O=C(O)[C@@H]1CSCN1S(=O)(=O)c1cccc2nsnc12 returned MARV entry inh -1%.
Cc1cc(C(=O)N/N=C/c2cc(Br)ccc2OC(=O)c2ccccc2Cl)n[nH]1 was read as Lassa entry inh 10µM*, VACV mCherry inh 6.3µM*, MARV entry inh 10µM*, Vaccinia Venus inconclusive and FMDV inh -13%.
`CC(=O)N1CC=C2C(C#N)=C(N)C(C#N)(C#N)C(CCc3ccccc3)C2C1` (centres undefined) gave Lassa entry inh 8%, VACV mCherry inh inactive, Sm TGR inh 40µM*, MARV entry inh 22%, Vaccinia Venus -2% and FMDV inh inconclusive.
`CCC(=NCCN1CCCCC1)c1c(O)n(C)c(=O)n(C)c1=O` gave Lassa entry inh 13%, Sm TGR inh inconclusive, MARV entry inh -7%, Vaccinia Venus -10% and FMDV inh -1%.
For COc1ccc(CCNC(=O)CCCn2nc(C)c3sc4ccccc4c3c2=O)c(OC)c1 the results were Lassa entry inh 1%[46.1 µM], VACV mCherry inh -9%, Sm TGR inh -12%, MARV entry inh 7%[46.1 µM], Vaccinia Venus -14% and FMDV inh -17%.
COc1cc(/C=C2\C(=O)ON=C2c2ccccc2)cc(OC)c1OC was read as Lassa entry inh -2%, Sm TGR inh 8.9µM*, MARV entry inh -14%, Vaccinia Venus -2% and FMDV inh 25µM*.
Screening CCC1S/C(=N/N=C/c2ccco2)N(Cc2ccccc2)C1=O (centres undefined) returned Lassa entry inh inconclusive, VACV mCherry inh -6%, Sm TGR inh 20µM*, MARV entry inh inconclusive, Vaccinia Venus 8% and FMDV inh -13%.
Screening O=C(C1CCCN(S(=O)(=O)c2cccc3nsnc23)C1)N1CCCCCC1 (centres undefined) returned Sm TGR inh 1% and FMDV inh -12%.
CCOC(=O)c1cc(-c2ccc(/C=C3/C(=O)NC(=O)C(C#N)=C3C)o2)ccc1Cl was read as Lassa entry inh 1%, VACV mCherry inh -9%, Sm TGR inh 7.9µM*, MARV entry inh 5%, Vaccinia Venus -1% and FMDV inh -6%.
Screening Cc1nc2cccnc2n1-c1cccc(C(=O)N2CCN(c3ccc(Cl)cc3)CC2)c1 returned Lassa entry inh inconclusive, VACV mCherry inh -26%, Sm TGR inh 5%, Vaccinia Venus -28% and FMDV inh 13µM*.
Screening CCOC(=O)C1=C(C)NC(C)=C(C(=O)OCC)C1c1ccc(C)o1 returned Sm TGR inh inconclusive and FMDV inh -17%.
`CCOC(=O)/C=C1\CN(Cc2ccc(OC)cc2)S(=O)(=O)c2ccc(C(F)(F)F)cc21` gave VACV mCherry inh inactive and Vaccinia Venus -9%.
`OC1(c2ccc(F)cc2)CSC(=Nc2cccnc2)N1Cc1ccco1` (centres undefined) gave Lassa entry inh 0%, VACV mCherry inh -7%, Sm TGR inh -11%, MARV entry inh -2%[14.2 µM], Vaccinia Venus -6% and FMDV inh -13%.
O=C1CSC2(C(=O)N(Cc3ccccc3F)c3ccccc32)N1c1cccc(C(F)(F)F)c1 (centres undefined) was read as Lassa entry inh inconclusive, VACV mCherry inh -8%, Sm TGR inh -2%, Vaccinia Venus 7% and FMDV inh inconclusive.
Cc1cc(C(=O)CSc2nc(N)cc(N)n2)c(C)n1CCc1ccc(F)cc1 was read as Lassa entry inh inconclusive, VACV mCherry inh inconclusive, Sm TGR inh 2%, MARV entry inh inconclusive, Vaccinia Venus inconclusive and FMDV inh 25µM*.
For COc1cnc(-c2ccccn2)nc1Sc1ccccc1 the results were Lassa entry inh -20%, VACV mCherry inh inconclusive, Sm TGR inh 6%, MARV entry inh inconclusive, Vaccinia Venus -27% and FMDV inh 0%.
Screening CCCSc1nnc2c(n1)OC(c1ccc(Br)s1)Nc1ccccc1-2 (centres undefined) returned Lassa entry inh 23%[46.1 µM], VACV mCherry inh -1%, Sm TGR inh -29%, MARV entry inh inconclusive, Vaccinia Venus -18% and FMDV inh 23%.
Cc1ccc(C)c(NC(=O)Cn2ncc3c(C)n(Cc4ccc(F)cc4)c(C)c3c2=O)c1 was read as Lassa entry inh 0%[46.1 µM], VACV mCherry inh -1%, Sm TGR inh 0%, MARV entry inh -1%[46.1 µM], Vaccinia Venus -5% and FMDV inh -14%.
`O=C(NC(Cc1cn(Cc2ccccc2)cn1)C(=O)O)OCC1c2ccccc2-c2ccccc21` (centres undefined) gave VACV mCherry inh 1%, Vaccinia Venus -11% and FMDV inh -15%.
CCCCCCCCCCn1c2c(c(=N)c3c1CCC3)CCC2 was read as Lassa entry inh inconclusive, VACV mCherry inh 13µM*, Sm TGR inh -1%, MARV entry inh inconclusive, Vaccinia Venus 10µM* and FMDV inh 18µM*.
`Cc1ccc(/C=C/c2nc3ccccc3c(=O)[nH]2)cc1` gave Sm TGR inh 17% and FMDV inh 16µM*.
Nc1ccccc1-c1ccccc1N was read as Lassa entry inh 10%, VACV mCherry inh -3%, Sm TGR inh 0%, MARV entry inh 25%, Vaccinia Venus -9% and FMDV inh -7%.
For COc1cc(/C=N/NC(=O)c2sc(N)c(C#N)c2C)ccc1O the results were Lassa entry inh -7%, VACV mCherry inh -6%[1.46 µM], Sm TGR inh 0%, MARV entry inh 4.5µM*, Vaccinia Venus inconclusive and FMDV inh -18%.
`COc1ccc2c(CNCCc3ccc(SC)cc3)c(C(=O)O)n(Cc3ccc(F)cc3)c2c1` gave Lassa entry inh inconclusive, VACV mCherry inh inconclusive, Sm TGR inh 1%, Vaccinia Venus -30% and FMDV inh -18%.
`O=S(=O)(c1ccc2ccccc2c1)N1CCOCC1` gave Lassa entry inh 5%[46.1 µM], VACV mCherry inh 2%, Sm TGR inh -1%, MARV entry inh -2%[46.1 µM], Vaccinia Venus -12% and FMDV inh 6%.
